# Data as given in the OligoGym collection.
# Assays:
# Test in all cases: pooled miR-30 sensor sort-seq; sequence = guide strand
# Conditions in all cases: shRNA
# TMEM218 = target: TMEM218
# TMEM8B = target: TMEM8B
# TNFAIP6 = target: TNFAIP6
# TNPO2 = target: TNPO2
# TRAPPC2 = target: TRAPPC2
# TRIM38 = target: TRIM38
# TRMT1 = target: TRMT1
# TSC22D3 = target: TSC22D3
# TSC22D2 = target: TSC22D2
# TSEN34 = target: TSEN34
# TSC1 = target: TSC1
# TTLL3 = target: TTLL3
# TTC7A = target: TTC7A
# TSPYL2 = target: TSPYL2
# TTC27 = target: TTC27
# TXLNG = target: TXLNG
# UBXN2A = target: UBXN2A
# UNC5D = target: UNC5D
# UST = target: UST
# VAMP8 = target: VAMP8
# WFDC12 = target: WFDC12
# XAGE3 = target: XAGE3
# XAGE5 = target: XAGE5
# XCL2 = target: XCL2
# XKR5 = target: XKR5
# Also: reference of the scale not given here.
sequence,measurement,setting,value
AAAGCCAGCAGGACATAGCGGC,sensor-assay potency score (higher = more potent),TMEM218,-0.627
AAGCACTGCTGTCTCTGTCTGT,sensor-assay potency score (higher = more potent),TMEM8B,-0.532
TTATCTATGCATGACAGTTTGG,sensor-assay potency score (higher = more potent),TMEM8B,-0.348
TTCAAATTCACACACCGCCTTA,sensor-assay potency score (higher = more potent),TNFAIP6,-0.588
TAGTACTTGTATTTTTTCCTTG,sensor-assay potency score (higher = more potent),TNFAIP6,-0.262
TTGTCTTCGTCCTTGAGCTCAT,sensor-assay potency score (higher = more potent),TNPO2,0.165
AATCTTATAAAACATGTCCCGA,sensor-assay potency score (higher = more potent),TNPO2,-0.983
TTGATCGAATAGGAGAATTGGG,sensor-assay potency score (higher = more potent),TRAPPC2,-0.578
ATGCACTTGATCGAATAGGAGA,sensor-assay potency score (higher = more potent),TRAPPC2,-1.42
TATAAAAGGATACAACTCCGGC,sensor-assay potency score (higher = more potent),TRIM38,-0.57
TACGTCTTCAACAAGAGCTGTG,sensor-assay potency score (higher = more potent),TRIM38,-0.0393
TAGAAGTCAGCGCTGATGCTGA,sensor-assay potency score (higher = more potent),TRMT1,-0.13
TCTCTGATAGTCGCTCCCGTTT,sensor-assay potency score (higher = more potent),TRMT1,-1.66
TAGCTGGGAGTTCTTCTCCACC,sensor-assay potency score (higher = more potent),TSC22D3,-1.58
TCTCTCACAGCATACATCAGAT,sensor-assay potency score (higher = more potent),TSC22D3,-0.863
TAAAACTTCCACTTCTTCTCTT,sensor-assay potency score (higher = more potent),TSC22D2,0.683
TAGCTGTGACACAGCAGTCAAG,sensor-assay potency score (higher = more potent),TSC22D2,-1.48
TATGCTGTTGAGCTTGTCGGTA,sensor-assay potency score (higher = more potent),TSC22D3,-0.561
TTCTGCTTCTTAGCAGCCTGGC,sensor-assay potency score (higher = more potent),TSEN34,-0.77
TTGTTGTCTATGGCCACCACGC,sensor-assay potency score (higher = more potent),TSC22D3,-1.5
TTCTTCACCAGATCCATGGCCT,sensor-assay potency score (higher = more potent),TSC22D3,0.0668
TCAACAGGAATAGCTATGCTGA,sensor-assay potency score (higher = more potent),TSC22D2,-0.503
TAGACCAGGAAGTCACCTCCGA,sensor-assay potency score (higher = more potent),TSEN34,0.0618
TTCTCTTACTGCATACATCAAA,sensor-assay potency score (higher = more potent),TSC22D2,-0.826
TGTTCTCACGCTCTAGCTGGGA,sensor-assay potency score (higher = more potent),TSC22D3,-0.875
TTCGATCTTGTTGTCTATGGCC,sensor-assay potency score (higher = more potent),TSC22D3,0.125
TTGTTGTTCTCCCCGCTGCTGC,sensor-assay potency score (higher = more potent),TSC22D3,-1.15
TTTAACAGTGCATTTTCTCGTT,sensor-assay potency score (higher = more potent),TSC22D2,0.0173
AACTTCTCCAGCTGCTCTGGGC,sensor-assay potency score (higher = more potent),TSC22D3,-1.22
TAGGACATCTCTTGGCACCAGC,sensor-assay potency score (higher = more potent),TSC22D3,-0.981
TCTAGTTTCTGCTTCTTAGCAG,sensor-assay potency score (higher = more potent),TSEN34,0.419
TTATGCTGTTGAGCTTGTCGGT,sensor-assay potency score (higher = more potent),TSC22D3,-0.79
TTCTTCTCCACCAGCTCTCGGA,sensor-assay potency score (higher = more potent),TSC22D3,-1.12
ATGCTGTTGAGCTTGTCGGTAT,sensor-assay potency score (higher = more potent),TSC22D3,-1.17
TTGCCAGGGTCTTCAACAGGGT,sensor-assay potency score (higher = more potent),TSC22D3,-0.965
TAGTATTCCATACACGTCCATC,sensor-assay potency score (higher = more potent),TSC22D2,-1.07
TTGAGCTTGTCGGTATTGAGGT,sensor-assay potency score (higher = more potent),TSC22D3,-0.00573
TTCAGGGCTCAGACAGGACTGG,sensor-assay potency score (higher = more potent),TSC22D3,-0.708
TTAACAGTGCATTTTCTCGTTC,sensor-assay potency score (higher = more potent),TSC22D2,-0.691
TCGATCTTGTTGTCTATGGCCA,sensor-assay potency score (higher = more potent),TSC22D3,-0.64
TCTTCTAGTATCGTCGACTTGC,sensor-assay potency score (higher = more potent),TSC22D2,0.0712
TTTTCTTCTAGTATCGTCGACT,sensor-assay potency score (higher = more potent),TSC22D2,-0.0154
TGAGCTTGTCGGTATTGAGGTT,sensor-assay potency score (higher = more potent),TSC22D3,-0.394
TATTCCATACACGTCCATCGGC,sensor-assay potency score (higher = more potent),TSC22D2,-0.556
TAGTATCGTCGACTTGCCCGAC,sensor-assay potency score (higher = more potent),TSC22D2,-0.774
TTGTCGGTATTGAGGTTCTCAA,sensor-assay potency score (higher = more potent),TSC22D3,-1.48
TTCCAGGTAATAATCCACCAAG,sensor-assay potency score (higher = more potent),TSC1,-1.16
ATTGAGGTTCTCAAAGACCAGC,sensor-assay potency score (higher = more potent),TSC22D3,-1.14
TTGTCTATGGCCACCACGCTGG,sensor-assay potency score (higher = more potent),TSC22D3,-0.721
TCGTTGATCAGGTAGCAGGGGT,sensor-assay potency score (higher = more potent),TSC22D3,-0.312
ATGGTCTGGTCGATGTTGCGGT,sensor-assay potency score (higher = more potent),TSC22D3,-0.997
TTCTTCATAGGAACAGTCGTTG,sensor-assay potency score (higher = more potent),TSC22D3,-0.524
AAAACTTCCACTTCTTCTCTTA,sensor-assay potency score (higher = more potent),TSC22D2,0.265
TAGCTGTCGCGGTAGAACCACA,sensor-assay potency score (higher = more potent),TTLL3,-1.71
TCTTGCTTGGACTTCAGGGTGG,sensor-assay potency score (higher = more potent),TTC7A,0.115
TCTCTGTCGTCATCATCGCTGC,sensor-assay potency score (higher = more potent),TSPYL2,-0.7
TTCAGATGCCTCGACGTGCTGT,sensor-assay potency score (higher = more potent),TTC7A,-0.177
TCTCCTTCAAACACTGCTCCAG,sensor-assay potency score (higher = more potent),TTC7A,-0.633
TTAAAAATCAATATCTTGCATT,sensor-assay potency score (higher = more potent),TTC27,-0.512
TGAACCTTGATAGTCTTCCAAG,sensor-assay potency score (higher = more potent),TTC27,-1.57
TTCATTGTCACTGTCGCTGCTG,sensor-assay potency score (higher = more potent),TSPYL2,0.841
TTTGGCTTCGCTCATCTTCGGC,sensor-assay potency score (higher = more potent),TTC7A,-0.912
TACTTCTGCACCACCCACTTGC,sensor-assay potency score (higher = more potent),TTLL3,-0.25
TATCCAACTGATCTTTTGCTTT,sensor-assay potency score (higher = more potent),TTC27,-0.994
TTCTAGAGTCACACAGCGCTGA,sensor-assay potency score (higher = more potent),TTC27,0.0912
TACACTTGAGAGCTTCTTGTAA,sensor-assay potency score (higher = more potent),TTC27,-0.514
ATAGATGTCCTCATCTTGCTGG,sensor-assay potency score (higher = more potent),TSPYL2,0.469
TTGACAATCACCATGTTTGTGA,sensor-assay potency score (higher = more potent),TSPYL2,0.272
TGGCACTGGAGATCTGTCGGAC,sensor-assay potency score (higher = more potent),TTC7A,-0.75
TTGTGGTCTTCTCCAATTCCTG,sensor-assay potency score (higher = more potent),TTC7A,-1.59
TACAGATGTATCTTTTACCAGC,sensor-assay potency score (higher = more potent),TTC27,-0.789
TTTATTTGGTGTTGGATCCAGG,sensor-assay potency score (higher = more potent),TTLL3,-0.616
TTACTTTTTGTTTTAATCGGAT,sensor-assay potency score (higher = more potent),TTC27,-0.347
TTTTTCTCCAGCTCTTGTCTAA,sensor-assay potency score (higher = more potent),TTC27,-0.459
TAAATCATCGAAGTCGAACAGC,sensor-assay potency score (higher = more potent),TTLL3,-0.665
TTGGCTTCGCTCATCTTCGGCT,sensor-assay potency score (higher = more potent),TTC7A,-0.61
TAGAGTACTGAGTGAGAAGTGG,sensor-assay potency score (higher = more potent),TTC7A,-0.197
TTGACCTTCCGACAGGTGCTAG,sensor-assay potency score (higher = more potent),TTLL3,-0.947
ATCATCGAAGTCGAACAGCTGT,sensor-assay potency score (higher = more potent),TTLL3,-0.524
TTTAAGGACCTGAACATCTTTG,sensor-assay potency score (higher = more potent),TTC27,-0.304
TGTCGCGGTAGAACCACACGGT,sensor-assay potency score (higher = more potent),TTLL3,-0.291
TTTGCCTTTGGCCTTGACCTTC,sensor-assay potency score (higher = more potent),TTLL3,-0.876
TACACACTCTTGAAACTCCTTA,sensor-assay potency score (higher = more potent),TTC27,0.361
TTGGATTGTAAAGATCTTCTTC,sensor-assay potency score (higher = more potent),TTLL3,0.486
TTGATAATCTCAGCAATCCTGT,sensor-assay potency score (higher = more potent),TSPYL2,-0.197
TTCTGCACCACCCACTTGCCGT,sensor-assay potency score (higher = more potent),TTLL3,-1.06
TTCCTCGATGTTGTCCTTGGGG,sensor-assay potency score (higher = more potent),TTC7A,-0.621
TTCTGCAAGCTCACTGTCCGGT,sensor-assay potency score (higher = more potent),TTC7A,0.427
TTCTTTTGAAAATTAGTGCAGA,sensor-assay potency score (higher = more potent),TTC27,-0.195
TTCATCTTGCTTGGACTTCAGG,sensor-assay potency score (higher = more potent),TTC7A,-0.871
TAGGGTATGACTTCCACTCAGA,sensor-assay potency score (higher = more potent),TTLL3,-0.0416
TTGCTGAACCTTGATAGTCTTC,sensor-assay potency score (higher = more potent),TTC27,-0.804
TTTGATGACAAAAGCCTCCGAC,sensor-assay potency score (higher = more potent),TTC7A,-0.154
TTGCACGCCAGCACAGAGCCGG,sensor-assay potency score (higher = more potent),TTLL3,-1.05
TTCTCTGTTATAAAGTCACTGC,sensor-assay potency score (higher = more potent),TXLNG,-0.298
TTAAATTTCTGGACAATCCTTT,sensor-assay potency score (higher = more potent),UBXN2A,0.433
TAACTTCTGAAATCGTCGTTGA,sensor-assay potency score (higher = more potent),UBXN2A,0.784
TTTGTGATGACACAGTACCCAC,sensor-assay potency score (higher = more potent),UNC5D,-1.26
TACATTTGTTTATCAATCCTGA,sensor-assay potency score (higher = more potent),UNC5D,-0.0896
TTCAAGAATACACTCATTGATA,sensor-assay potency score (higher = more potent),UST,-0.731
TACCCTGTTGTACACCACCTGG,sensor-assay potency score (higher = more potent),UST,-1.05
TTTTCGAGCCACCTTCTGCGAT,sensor-assay potency score (higher = more potent),VAMP8,-1.17
TGCAGGTAACAACACTTCCTTT,sensor-assay potency score (higher = more potent),WFDC12,-1.24
TCTTCTTCTCTCTCCTGACCAG,sensor-assay potency score (higher = more potent),XAGE3,-1.02
TTCTTCTTGTTGAGGCTCTGGC,sensor-assay potency score (higher = more potent),XAGE5,-0.323
AAGTCGTAAACATCGTCTTGGT,sensor-assay potency score (higher = more potent),XAGE5,-0.56
CTTGATTCTGCTAACTGGCAGT,sensor-assay potency score (higher = more potent),XCL2,-1.63
TGGTACACTTCTCCTCGGCCTA,sensor-assay potency score (higher = more potent),XAGE3,-1.1
TTCTTCTCTCTCCTGACCAGGT,sensor-assay potency score (higher = more potent),XAGE3,-0.766
TAAAAGGTGAGTATAATCTCAG,sensor-assay potency score (higher = more potent),XCL2,-0.178
TCTCCTGACCAGGTGCAGGATC,sensor-assay potency score (higher = more potent),XAGE3,-0.873
TTTTAAATTGCTCTGATTTTGG,sensor-assay potency score (higher = more potent),XAGE5,-0.858
TATCTCCGCATTCATCCCCAGT,sensor-assay potency score (higher = more potent),XAGE5,-1.35
TATAATCTCAGTCCATGAGGGT,sensor-assay potency score (higher = more potent),XCL2,-0.365
TTCCTCTTGCTGAGGCTCCTCA,sensor-assay potency score (higher = more potent),XAGE3,-0.958
TTTCAGTTGGTGGTTCCTCTTG,sensor-assay potency score (higher = more potent),XAGE3,-0.62
TTCTGCTAACTGGCAGTCGCTG,sensor-assay potency score (higher = more potent),XCL2,-1.02
CTATGTGAGACTTCACTCCCTA,sensor-assay potency score (higher = more potent),XCL2,-0.487
TGAGCAAGTCGTAAACATCGTC,sensor-assay potency score (higher = more potent),XAGE5,-0.511
TTGATCTTAGACACATTTCCTG,sensor-assay potency score (higher = more potent),XKR5,0.217
